The values that follow come from PubChem BioAssay AID740 (SRMLSC, 2007).

Among all 96,000 compounds or so, about 65 (0.07%) were called active. Only a selection was taken, and actives are over-represented in it overall. A number with no mark means an inactive call. No stated cut-off is given here; in the data, active means inhibition above about 25%; inactive means the rest.

A short description of the assay: unspecified inhibition readout at 50 µM (AID 740). Conditions: unspecified screen; active compounds read high.
Usually inhibition stands for how much of the control response was suppressed. For `CCOC(=O)c1c(NC(=O)CN2CCOCC2)sc2c1CC(C)(C)OC2`, the inhibition was 1.02%.
Under `O=C(c1ccco1)N1N=C(c2cccs2)CC1c1ccc(F)cc1` (stereo not given) stands 6.17%.
Regarding `Cc1noc(C)c1CSc1nc2sc(C)c(C)c2c(=O)n1-c1ccccc1`, the inhibition was 6.13%.
Next, `CCOC(=O)c1cnn(-c2ccccc2)c1-n1cccc1C(=O)C(=O)Nc1ccccc1`: “inactive”; `Cc1c(NC(=O)c2cccc(F)c2)c(=O)n(-c2ccccc2)n1C`: “inactive”; `Cc1cc(NS(=O)(=O)c2ccc(NC(=O)c3cc(-c4cccnc4)nc4ccc(Cl)cc34)cc2)no1`: 2.18%.
Next, `COC(=O)CSc1nnc([C@H](Cc2ccccc2)NC(=O)OC(C)(C)C)o1`: 0.67%.
Under `O=C(NCCc1cccs1)C1CC(c2ccc([N+](=O)[O-])cc2)=NO1` (stereo not given) stands 1.33%; under `COc1ccc(OC)c(C2=NOC(C(=O)Nc3cc(C)nn3-c3ccccc3)C2)c1` (stereo not given), 48.2% (active); under `Cc1cc(C)c(C(=O)/C=C/c2ccc(C(C)C)cc2)c(=O)[nH]1`, 1.62%.
Turning to `O=C(O)c1cccc(COCC(F)(F)C(F)F)c1`, the inhibition result is “inactive”.
Next, `Cc1nc(C)c(C(=O)C2=C(O)C(=O)N(CCN(C)C)C2c2ccccc2)s1` (stereo not given): 0.19%; `C=CCSc1nnc(-c2ccc(Cl)cc2Cl)o1`: 37.9% (active).
Next, `COc1ccccc1Cn1c(=O)c2ccccc2n2c(SCc3csc(C)n3)nnc12`: 0.93%; `CCOC(=O)/C=C1\SCC(=O)N1CC(=O)NC(C)C`: 0.15%.
Under `C=CCn1c(SCc2c(C)noc2C)nc2sc(C)c(C)c2c1=O` stands 11.3%; under `CCc1nnc(NC(=O)CSc2nnc(CNc3ccc(F)cc3)n2C2CCCCC2)s1`, “inactive”; under `COc1ccc(C2C3=C(N=C4SCC(=O)N42)c2ccccc2CC3)cc1` (stereo not given), 1.1%.
As to `COc1ccccc1Cn1c(=O)c2ccccc2n2c(Sc3ncnc4sccc34)nnc12`, the inhibition is 65.1% (active).
With `Cc1ccc2nc(SCC(=O)Nc3c(C)n(C)n(-c4ccccc4)c3=O)[nH]c2c1`, the inhibition result is “inactive”.
In the case of `COc1ccc2c(c1OC)C(=O)OC2c1c(O)n(Cc2ccc(F)cc2)c(=O)[nH]c1=O` (stereo not given), the inhibition result is “inactive”.
As to `O=C(O)c1ccc(CSCc2ccccc2F)o1`, the inhibition entry is “inactive”.
Next, `CCCn1ncc(C(=O)O)c1C`: 0.49%; `CC(=O)N=C1SC2CS(=O)(=O)CC2N1c1c(Cl)cccc1Cl` (stereo not given): 0.54%; `CCOC(=O)CN(C(=O)Cn1nnc2ccccc21)C(C(=O)NCCOC)c1ccccc1` (stereo not given): “inactive”.
Under `COc1c(N2CCN(C(=S)Nc3ccc(F)cc3)C(C)C2)c(F)cc2c(=O)c(C(=O)O)cn(C3CC3)c12` (stereo not given) stands 0.59%; under `CCC1CCCCN1C(=O)Nc1cccc(NC(=O)N2CCCCC2CC)c1` (stereo not given), 31.9% (active).
For the molecule `S=C(Nc1ccccc1)N1CCn2c1nc1ccccc12`, the inhibition is 69.1% (active).
Next, `COCCSc1ccccc1C(=O)N1CCOCC1`: “inactive”.
As to `CCC(C)NC(=O)Cn1nc([N+](=O)[O-])c(Cl)c1C` (stereo not given), the inhibition was 0.92%.
Under `Cc1ccc(NC(=O)C2=C(O)c3ccccc3N(C)S2(=O)=O)cc1` stands “inactive”; under `Cc1c(NC(=O)c2ccc(F)cc2)c(=O)n(-c2ccccc2)n1C`, “inactive”; under `CCSc1nnc([C@H](Cc2ccccc2)NC(=O)OC(C)(C)C)o1`, 26.7% (active).
`CC(C)(c1ccccc1)c1ccc(OCCn2cnc3ccccc3c2=O)cc1`: the inhibition result is “inactive”.
As to `CC(C)(C)OC(=O)NCCc1nnc(SCC(=O)c2ccc(Cl)cc2)o1`, the inhibition result was “inactive”.
With `O=C(c1cc(-c2ccc(Cl)cc2)n(-c2ccc(Cl)cc2)n1)N1CCOCC1`, the inhibition was 1.77%.
`COCCn1c(SCC(=O)Nc2cc(C)cc(C)c2)nnc1C(C)C`: the inhibition was 1.46%.
`CC1CCCN(C(=O)Nc2cccc(NC(=O)N3CCCC(C)C3C)c2)C1C` (stereo not given): the inhibition is 0.11%.
Next, `CC(=O)Nc1ccc2c(c1)nc(CCN1CCOCC1)n2C`: “inactive”; `Cc1cc(C)n(-c2nc(SCCN(C)C)c3c4c(sc3n2)CCCC4)n1`: “inactive”; `CCN(CC)CCNc1ncnc2c1sc1nc(N3CCOCC3)c3c(c12)CC(C)(C)SC3`: “inactive”.
Consider `O=C(Nc1ccc2nc3n(c(=O)c2c1)CCCCC3)c1ccccn1`, for which the inhibition is 2.45%.
`CCCCCn1c(=O)c(C(=O)Nc2c(C)n(C)n(-c3ccccc3)c2=O)c(O)c2ccccc21`: the inhibition is 34.4% (active).
Under `CCSc1nnc(-c2ccc(Cl)cc2Cl)o1` stands 1.81%; under `O=C1CSC(=S)N1Cc1cccnc1`, 28.6% (active); under `COc1ccc(-c2cc(C(F)(F)F)nc(N3CCN(Cc4ccccc4)CC3)n2)cc1OC`, “inactive”.
Next, `CCCCOc1cccc(NC(=O)CSc2nccn2C)c1`: “inactive”; `CCc1c(C)nc2[nH]nc(NC(=O)C(F)(F)F)n2c1=O`: 1.45%; `Cc1sc(-c2ccccn2)nc1OC(=O)c1ccc(Cl)cc1`: “inactive”.
Under `CC(C)(C)OC(=O)NCCc1nnc(SCc2ccc(Cl)cc2)o1` stands 26.6% (active); under `CC1CCN(c2ccc(C(=O)NCc3cccs3)cn2)CC1`, “inactive”; under `CCOc1ccc(NCc2nnc(SCC(=O)Nc3cc(C)on3)n2-c2ccc(OC)cc2)cc1`, “inactive”.
Turning to `COCc1cc(=O)n2c(-c3ccccc3OC)n[nH]c2n1`, the inhibition entry is “inactive”.
Next, `Cc1ccc(CNC(=O)CCS(=O)(=O)c2cccc3nsnc23)cc1`: 0.45%.
Next, `O=C(c1cnn2c(C(F)(F)F)cc(-c3ccccc3)nc12)N1CCOCC1`: 37.1% (active); `Cc1nnc(SCC(=O)N2c3ccccc3Sc3ccccc32)n1N`: 0.91%; `Cc1c(C(=O)Nc2ccncc2)oc2ccccc12`: “inactive”.
Under `CC(=O)Nc1ccc(Nc2ncnc3c2cnn3-c2ccccc2)cc1` stands 38.2% (active); under `COc1ccc(Br)cc1C(=O)Nc1ccc(N2CCN(S(C)(=O)=O)CC2)cc1`, 0.77%; under `COc1ccc(C(=O)CSc2nc(C)cc(=O)[nH]2)cc1`, “inactive”.
As to `O=C(Nc1ccccc1-c1ccccc1)c1ccco1`, the inhibition was 0.36%.
For `COc1ccccc1NC(=O)c1cc(C(=O)O)ccc1C(=O)O`, the inhibition result is “inactive”.
Take `CCC(Oc1ccccc1)C(=O)Nc1ccc(-c2nnc(-c3ccco3)o2)cc1` (stereo not given): the inhibition is 28.2% (active).
`CC(NC(=O)C1CCCN1S(=O)(=O)c1cccc2cccnc12)c1ccccc1` (stereo not given): the inhibition is 3.39%.
Consider `NS(=O)(=O)c1ccc(CCNC(=O)C2CCCN2C(=O)OCc2ccccc2)cc1` (stereo not given), for which the inhibition was 0.02%.
For the molecule `Cn1nc([N+](=O)[O-])nc1Sc1nnc(-c2ccccc2)o1`, the inhibition is 28.3% (active).
Take `O=C1NC2=C(CCc3ccccc32)C(c2ccc(Br)cc2)N1` (stereo not given): the inhibition was 70.4% (active).
As to `O=C(CSc1ncccc1C(=O)O)NCCC1=CCCCC1`, the inhibition result is “inactive”.
`O=c1[nH]c2cccnc2n1Cc1ccco1`: the inhibition is 1.89%.
Under `CC(c1ccco1)N(C(=O)Nc1ccc(Cl)cc1)c1ccccn1` (stereo not given) stands “inactive”; under `COc1ccc(NC(=O)CN2CCCC(C)C2)c([N+](=O)[O-])c1` (stereo not given), 0.73%; under `O=C(c1ccc(F)cc1)C(CN1CCOCC1)c1ccccc1` (stereo not given), “inactive”.
In the case of `CCC(=O)N1CCN(c2ccccc2NC(=O)COc2ccccc2Cl)CC1`, the inhibition result is “inactive”.
`Cc1ccc(C2NC(=O)Cc3ccccc32)cc1` (stereo not given): the inhibition was 0.52%.
Under `CCc1c(C)nc2[nH]nc(-c3ccccc3C)n2c1=O` stands 36.2% (active); under `CCOC(=O)/C=C1\SCC(=O)N1CC(=O)NC1CCCCC1`, 0.43%.
With `O=C1Cc2ccccc2C(c2ccc(Br)cc2)N1` (stereo not given), the inhibition result was “inactive”.
Under `O=C(COC(=O)C(Cc1ccccc1)NC(=O)c1ccco1)NC1CC1` (stereo not given) stands 2.73%; under `CC(=O)Nc1sc(C)c(C)c1C(=O)OC1CCOC1=O` (stereo not given), “inactive”.
For the molecule `COc1ccc(OC)c(-n2c(SCC(N)=O)nnc2-c2c[nH]c3ccccc23)c1`, the inhibition was 1.03%.
In the case of `O=C(COc1ccc(Cl)cc1Cl)N1CCN(C/C=C/c2ccccc2)CC1`, the inhibition is 1.2%.
Under `O=C(CCS(=O)(=O)c1cccc2nsnc12)NCc1ccccc1Cl` stands 79.1% (active); under `c1ccc(CSc2nnnn2-c2cccc3ccccc23)nc1`, 3.06%.
Turning to `Clc1cccc(CSc2nnc([C@@H]3CCCN3)o2)c1`, the inhibition entry is “inactive”.
Take `O=C1NCCCc2c1oc1cc(Br)c(O)c(Br)c21`: the inhibition is 4.63%.
Next, `CC(c1ccco1)N(C(=O)COc1ccc(Cl)cc1)c1ccccn1` (stereo not given): 32.6% (active); `NC1C2CN(c3nc4c(cc3F)c(=O)c(C(=O)O)cn4-c3ccc(F)cc3F)CC12` (stereo not given): 27.2% (active); `Cc1cc(C)cc(C(=O)N(c2ccccn2)C(C)c2ccco2)c1` (stereo not given): 0.71%.
Under `COc1ccc(S(=O)(=O)Nc2ccc(F)cc2)cc1N(C)S(=O)(=O)c1ccc(Cl)cc1` stands “inactive”.
Next, `CC(NC(=O)c1ccc(S(=O)(=O)N(C)C)cc1)c1ccccc1` (stereo not given): 26.5% (active); `O=C(NCCN1CCOCC1)N1c2ccccc2Sc2ccccc21`: 0.23%; `Cn1cnnc1SCC(=O)c1ccc2c(c1)CCCC2`: 1.31%.
Regarding `Cn1ccnc1SC(=O)N1c2ccccc2Sc2ccccc21`, the inhibition entry was “inactive”.
Under `CCOC(=O)c1cnn(-c2ccccc2)c1-n1cccc1C(=O)C(=O)Nc1ccc(F)cc1` stands 0.4%; under `CC(C)c1cc(NC(=O)C(C)(C)C)cc(C(C)C)c1O`, 0.31%; under `CC1(C)Cc2c(c(N3CCOCC3)nc3sc4c(NN)ncnc4c23)CS1`, 27.3% (active).
Next, `CC(=O)Nc1cc(-c2nn(C)c(=O)c3ccccc23)ccc1N1CCCCC1`: “inactive”.
Turning to `CN1c2ccsc2C(O)=C(C(=O)Nc2ccccc2)S1(=O)=O`, the inhibition was 26.4% (active).
For `Cc1ccc(NC(=O)C2=C(O)c3sccc3N(C)S2(=O)=O)cc1`, the inhibition is 1.91%.
On to `CC(=O)Nc1ccc(Nc2ncnc3c2cnn3-c2cccc(C)c2)cc1`, for which the inhibition is 0.1%.
